Laboratory results published in PMC4552634, “A New Set of Chemical Starting Points with Plasmodium falciparum Transmission-Blocking Potential for Antimalarial Drug Discovery” (PLoS ONE, 2015).
Where two headings read alike, the source gives them in different places. Screen size: about 13,000 compounds; about 3,200 (25%) showed an effect of 50% or more. The list shows a part of the results.

Test system: P. falciparum stage V gametocytes
Set-up: BacTiter-Glo ATP luminescence viability of purified stage V gametocytes in 384-well plates, per cent inhibition versus DMSO
Details: 48 h, 5 µM, inhibitor

FC(F)(F)c1ccc2[nH]c(-c3ccc(-c4ccc(CN5CCN(c6cnccn6)CC5)cc4)s3)nc2c1.O=C(O)C(F)(F)F [TCMDC-132677]
% Inhibition: 4.163%

Nc1cc(C=Cc2ccc(O)cc2)nc2ccccc12 [TCMDC-138973]
% Inhibition: -27.13%

CCCN1CCCN(Cc2cccc(NC(=O)c3ccc(-c4ccccc4)cc3)c2)CC1 [TCMDC-141843]
% Inhibition: -30.15%

Cc1cc(=O)c(-c2ccc(Oc3cccc(OC(F)(F)F)c3)cc2)c(C)[nH]1 [TCMDC-137266]
% Inhibition: 80.76%

Cc1ccc2nc(C)cc(N/N=C/c3ccc([N+](=O)[O-])cc3)c2c1 [TCMDC-142070]
% Inhibition: 109.1%

Cc1ccc(NC(=O)NC2CCN(CCC(NC(=O)Cc3ccccc3)c3ccc(Cl)c(Cl)c3)CC2)cc1 (stereo not drawn) [TCMDC-141708]
% Inhibition: -50.52%

COc1ccc(Nc2nc(NC3CCN(Cc4ccccc4)CC3)cc(-c3ccncc3)n2)cc1 [TCMDC-134021]
% Inhibition: -30.5%

OCc1ccc2nc3c(cc2c1)-c1cccc2cccc-3c12 [TCMDC-137756]
% Inhibition: 2.597%

Cc1ccc2cc(NC(=O)c3cccc(C(=O)Nc4ccc5nc(C)ccc5c4)n3)ccc2n1 [TCMDC-139460]
% Inhibition: -22.62%

CC1(C)N=C(N)N=C(N)N1OCCCOc1cc(Cl)ccc1Cl [TCMDC-131679]
% Inhibition: 20.73%

O=C(O)C(F)(F)F.c1ccc(CCNCc2ccc(-c3cccc(-c4nc5ccccc5[nH]4)c3)cc2)nc1 [TCMDC-132537]
% Inhibition: 93.06%

Cc1cc(C)c(-c2n[nH]c3c2C(c2cccc(Cl)c2)N(Cc2ccco2)C3=O)c(O)c1 (stereo not drawn) [TCMDC-125307]
% Inhibition: -65.67%

CS(=O)(=O)Nc1ccc2c(C3CCN(CC4CCN(C(=O)/C=C/c5ccc(Cl)c(Cl)c5)CC4)CC3)c[nH]c2c1 [TCMDC-139959]
% Inhibition: -60.99%

Cc1ccc(Oc2c(-c3ccccc3CN3CCCC3CN(C)C)cnn(C)c2=O)cn1 (stereo not drawn) [TCMDC-135100]
% Inhibition: -4.022%

Cn1nccc1C(=O)NCCNCc1cccc(-c2ccc(-c3nc4ccccc4[nH]3)s2)c1.O=C(O)C(F)(F)F [TCMDC-133003]
% Inhibition: -10.06%

Oc1ccc(CCNc2nc(NCc3ccccc3-c3ccc(C(F)(F)F)cc3)nc(N3CCNCC3)n2)cc1 [TCMDC-138323]
% Inhibition: -0.8501%

CCC(C)NC(=O)Cn1c2ncccc2c(=O)n1-c1ccc(C)cc1 (stereo not drawn) [TCMDC-124738]
% Inhibition: -0.9664%

O=C(NCc1ccc(F)cc1)Nc1cccc(-c2ccc(-c3nc4ccc(F)cc4[nH]3)cc2)c1 [TCMDC-133301]
% Inhibition: -42.08%

CCC[C@@H]([C@@H](CC1CCC(C)CC1)C(=O)N[C@@H](CCCCNC(=O)c1ccccn1)C(=O)Nc1nccs1)N(O)C=O (stereo partly drawn) [TCMDC-138151]
% Inhibition: 22.92%

O=C(Cc1ccc(NC(=O)c2ccc(O)c(-c3ccc(Cl)c(Cl)c3)c2)cc1)NCCc1ccc(Cl)c(Cl)c1 [TCMDC-140873]
% Inhibition: 3.533%

COc1cccc(NC(=O)Nc2ccc(Nc3nc(C)cc(N4CCCC4)n3)cc2)c1 [TCMDC-124957]
% Inhibition: -12.57%

O=C(/C=C/c1ccc(Cl)c(Cl)c1)NC1CCN(CCNC(=O)c2cccc(Cl)c2)CC1 [TCMDC-141950]
% Inhibition: -32.49%

COc1ccc(F)cc1-c1ccccc1CNC(=O)c1cnn(-c2ccc([N+](=O)[O-])cc2)c1C(F)(F)F [TCMDC-136460]
% Inhibition: -26.92%

O=C(/C=C/c1ccc(O)cc1)NC1CCC(CN2CCC(c3c[nH]c4ccccc34)CC2)CC1 (stereo not drawn) [TCMDC-139719]
% Inhibition: 17.65%

COc1cccc(NC(=O)COc2ccc(C(=O)Nc3nc4ccccc4[nH]3)cc2)c1 [TCMDC-125060]
% Inhibition: -14.04%

O=C(Nc1ccc(Cl)cc1)Nc1nc2ccc([N+](=O)[O-])cc2[nH]1 [TCMDC-137530]
% Inhibition: 30.09%

c1ccc(CNCc2cccc(-c3csc(-c4nc5ccccc5[nH]4)c3)c2)cc1 [TCMDC-132715]
% Inhibition: -5.062%

O=C(Nc1ccc(Cl)c(Cl)c1)N1CCc2ccc(OCCCN3CCCCC3)cc2CC1 [TCMDC-141755]
% Inhibition: 13.17%

Cc1ccc2nc3c(cc(C(=O)NCCc4ccccc4)c(=N)n3CCCOC(C)C)c(=O)n2c1 [TCMDC-125408]
% Inhibition: -18.91%

COc1ccc2ncc(F)c(CCN3CCC(NCc4cc(F)c5c(c4)OCCO5)CC3)c2n1 [TCMDC-135849]
% Inhibition: 84.79%

CN1CCN(c2ccc3nccc(CCN4CCC(NCc5ccc6c(n5)NC(=O)CO6)CC4)c3n2)CC1 [TCMDC-141580]
% Inhibition: 8.776%

Oc1ccc(CCNc2nc(NCCOc3ccccc3-c3ccccc3)nc(N3CCNCC3)n2)cc1 [TCMDC-134131]
% Inhibition: -22.6%

CC(C)Cn1cc(C2CCN(CCN3CCC(CNC(=O)c4ccc(-c5ccc(C(F)(F)F)cc5)cc4)CC3)CC2)c2ccccc21 [TCMDC-138852]
% Inhibition: 92.78%

CC(C)C[C@@H](NC(=O)NC1CCC(CCN2C3CCC2CC(OC(=O)C(CO)c2ccccc2)C3)CC1)C(O)(c1ccccc1)c1ccccc1 (stereo partly drawn) [TCMDC-136459]
% Inhibition: 3.057%

O=C(c1cccc(-c2cccc(-c3nc4cc(F)ccc4[nH]3)c2)c1)N1CCCCC1CN1CCC(O)C1 (stereo not drawn) [TCMDC-132350]
% Inhibition: 0.1683%

O=C(/C=C/c1ccc(Cl)cc1)NCCCCCN1CCC(C(=O)Nc2ccc(Cl)cc2)CC1 [TCMDC-136115]
% Inhibition: 64.6%

Fc1ccc(-c2csc3ncnc(Cl)c23)cc1 [TCMDC-125317]
% Inhibition: 5.052%

Oc1cccc(Nc2nc(NCc3ccco3)c3ccccc3n2)c1 [TCMDC-124014]
% Inhibition: 8.731%

CN1CCCC(CN2CCN(Cc3ccc(-c4ccc(-c5nc6ccccc6[nH]5)cc4)cc3)CC2)C1.O=C(O)C(F)(F)F (stereo not drawn) [TCMDC-133903]
% Inhibition: 95.28%

NCc1ccc(CNCc2ccc(-c3ccc(-c4nc5cc(C(F)(F)F)ccc5[nH]4)s3)cc2)cc1.O=C(O)C(F)(F)F [TCMDC-132814]
% Inhibition: 75.71%

CCOC(=O)c1ccc(CC(C)NCC(O)c2cccc(C(F)(F)F)c2)cc1 (stereo not drawn) [TCMDC-131491]
% Inhibition: 8.983%

CCc1cn2c3c(cc(C(=O)N[C@@H](Cc4cccc(F)c4)[C@H](O)CNC4CC4)cc13)N(C)S(=O)(=O)CC2 [TCMDC-135651]
% Inhibition: -23.22%

O=C(C=Cc1ccc(Cl)c(Cl)c1)NCCCCCN1CCCC(CCCNC(=O)c2cccs2)C1 (stereo not drawn) [TCMDC-139576]
% Inhibition: 12.1%

CC1CN(c2nc(NCCc3ccc(O)cc3)nc(NCc3ccccc3-c3ccc(C(F)(F)F)cc3)n2)CC(C)N1 (stereo not drawn) [TCMDC-138324]
% Inhibition: 26.39%

COc1ccc2c(c1)CCCC2C(C)NCC(O)c1cccc(C(F)(F)F)c1 (stereo not drawn) [TCMDC-131535]
% Inhibition: -11.59%

COc1cccc(NC(=O)N2CCOC(CCN3CCC4(CCc5ccccc54)CC3)(c3ccc(Cl)c(Cl)c3)C2)c1 (stereo not drawn) [TCMDC-135330]
% Inhibition: -52.33%

O=C(NC1CCN(Cc2ccc(F)cc2)CC1)c1ccc(-c2cccc(C(F)(F)F)c2)s1 [TCMDC-134358]
% Inhibition: -14.39%

N#Cc1cccc(-c2cnc(N)c(-c3nc4ccc(S(N)(=O)=O)cc4[nH]3)c2)c1 [TCMDC-138816]
% Inhibition: 7.84%

Oc1cccc(-c2nc3cc(C4=NC5CCCCC5N4)ccc3[nH]2)c1 (stereo not drawn) [TCMDC-138108]
% Inhibition (% Inhibition): -4.911%

COc1ccccc1C(=O)Nc1ccc(Nc2nc(C)cc(N(C)C)n2)cc1 [TCMDC-124728]
% Inhibition: -11.89%

COc1ccccc1CNc1ccnc(NCCc2cccc(C(F)(F)F)c2)n1 [TCMDC-135117]
% Inhibition: 62.08%

CN1CCC(N(C)C(=O)C=Cc2cn(-c3ccccc3)nc2-c2cc3ccccc3o2)CC1 [TCMDC-124569]
% Inhibition: 79.49%

CCC1N=C(N)N=C(N)N1OCCCOc1c(Cl)cc(Cl)cc1Cl (stereo not drawn) [TCMDC-131697]
% Inhibition: 23.8%

Nc1nc(N)c2c3c(cnc2n1)CCCC3 [TCMDC-137925]
% Inhibition: 38.2%

Cc1[nH]c2cc(Cl)ccc2c1C1=CCN(CCN2CCOc3c(Br)cccc3C2=O)CC1 [TCMDC-140966]
% Inhibition: -20.54%

CC1(C)N=C(N)N=C(N)N1OCCSc1ccccc1 [TCMDC-131670]
% Inhibition: -8.546%

O=C(Nc1cccc(-c2ccc(-c3nc4ccc(C(F)(F)F)cc4[nH]3)cc2)c1)Nc1ccc(Cl)c(Cl)c1 [TCMDC-133274]
% Inhibition: -18.31%

O=C(/C=C/c1ccc([N+](=O)[O-])cc1)N1CCC(NS(=O)(=O)c2ccc(F)cc2)CC1 [TCMDC-139441]
% Inhibition: 26.45%

O=C1C2=C(Nc3ccccc3SC2c2ccccc2)c2ccccc21 (stereo not drawn) [TCMDC-123496]
% Inhibition: 22.47%

CS(=O)(=O)N(CC(O)Cn1c2ccc(Cl)cc2c2cc(Cl)ccc21)c1ccccc1 (stereo not drawn) [TCMDC-124039]
% Inhibition: 35.36%

Cc1[nH]n(-c2cccc(Cl)c2)c(=O)c1-c1ccc(Cl)cc1 [TCMDC-123495]
% Inhibition: -44.23%

O=[N+]([O-])c1cccc(CNCC2CCN(Cc3ccc4ccccc4c3)CC2)c1 [TCMDC-141207]
% Inhibition: 30.18%

C[C@H]1CN(Cc2cccc(-c3cc(CNC(=O)c4cccc(C(=O)c5ccc(Cl)c(Cl)c5)c4)ccc3F)c2)CCN1 [TCMDC-136245]
% Inhibition: 103.5%

c1ccc(COc2ccc(COc3ccc(Cn4ccnc4)cc3)cc2)cc1 [TCMDC-136714]
% Inhibition: 11.69%

Cc1cc(N[C@@H](Cc2ccccc2)C(=O)NCc2cccc(F)c2)nc(NCCc2cccnc2)n1 [TCMDC-134817]
% Inhibition: 63.38%

Nc1nccc(-c2ccc3c(-c4cccc(F)c4)cnc(N)c3c2)n1 [TCMDC-134545]
% Inhibition: -1.877%

COc1ccc(OCC(=O)Nc2cc(-c3nc4ccccc4[nH]3)ccc2Cl)cc1 [TCMDC-125425]
% Inhibition: -8.801%

CCN(CC)CCCN(C(=O)Nc1c(Cl)cncc1Cl)c1nc(-c2ccc(F)cc2)cs1 [TCMDC-136666]
% Inhibition: -35.52%

NC(=NCCCCCCCCN=C(N)Nc1ccc(Cl)cc1)Nc1ccc(Cl)cc1 [TCMDC-131828]
% Inhibition: 83.63%
